# Assay results published in publication PMC6919601, “Identification of Plasmodium dipeptidyl aminopeptidase allosteric inhibitors by high throughput screening” (PLoS ONE, 2019).
# Hit rate of the full screen: of about 110,000 compounds, about 230 (0.21%) showed an effect of 50% or more. The sample holds strong results, similar compounds and a random draw of the others, so the mix is not that of the screen.
# Target: DPAP1 (Plasmodium falciparum, UniProt Q8IIJ9)
# Assay: primary screen, percent inhibition; read by cleavage of a fluorogenic dipeptide substrate; higher = more effect of the substance
# Design: species or system P. falciparum D10 trophozoite lysates; single well
# Description: HTS was performed in black 384-well plates. The first and last two columns of each plate contained our negative (DMSO) and positive (10 μM JCP410) controls, and the 20 central columns the test compounds at 10 μM. Compounds were first diluted 50-fold into assay buffer (50 mM sodium acetate, 5 mM MgCl2, 10 mM β-mercaptoethanol, and 0.1% CHAPS, pH 5.5) from a 10 mM DMSO stock plates. One microliter of this 200 μM intermediate stock plate was dispensed into the assay plate. […] After 30 min, the reaction was quenched with 20 μL of 0.5 M acetic acid, and the fluorescent intensity measured at 523 nm (λex = 492 nm) using an Analyst HT multimode plate reader (Molecular Devices).
# 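Note: 30 min substrate incubation versus DMSO and 10 µM JCP410 controls.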
# Sequence of DPAP1 (Q8IIJ9 whole entry, looked up): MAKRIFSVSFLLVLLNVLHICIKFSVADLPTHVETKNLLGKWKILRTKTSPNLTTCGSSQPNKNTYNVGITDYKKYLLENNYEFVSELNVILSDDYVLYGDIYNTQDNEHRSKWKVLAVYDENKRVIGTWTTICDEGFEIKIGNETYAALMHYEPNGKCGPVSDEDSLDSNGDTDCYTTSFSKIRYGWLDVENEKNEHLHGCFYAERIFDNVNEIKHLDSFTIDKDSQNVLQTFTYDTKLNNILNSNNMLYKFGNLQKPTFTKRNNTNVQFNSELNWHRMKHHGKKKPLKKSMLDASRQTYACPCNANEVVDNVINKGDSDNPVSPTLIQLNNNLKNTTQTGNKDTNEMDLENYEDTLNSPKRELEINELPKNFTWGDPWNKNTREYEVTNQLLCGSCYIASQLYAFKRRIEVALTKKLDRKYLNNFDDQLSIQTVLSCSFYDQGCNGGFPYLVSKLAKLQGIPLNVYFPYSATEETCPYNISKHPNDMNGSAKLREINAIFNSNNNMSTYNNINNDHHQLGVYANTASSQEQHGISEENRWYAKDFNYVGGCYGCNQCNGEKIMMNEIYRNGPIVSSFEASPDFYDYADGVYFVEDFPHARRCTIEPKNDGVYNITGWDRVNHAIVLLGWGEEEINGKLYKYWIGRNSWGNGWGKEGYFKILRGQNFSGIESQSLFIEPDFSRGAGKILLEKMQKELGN
row,SMILES,% Inhibition @ 10 uM
1,Cc1ccc(C2CC(=O)N3CN(C(C)c4ccccc4)CSC3=C2C#N)cc1 (stereo not drawn),10.6%
2,COc1ccc2ccccc2c1C1CC(=O)N2CN(Cc3ccccc3)CSC2=C1C#N (stereo not drawn),35.8%
3,CC(C)OCCCNC(=O)c1nn(C)c2c1COc1ccccc1-2,-1.72%
4,CC(=O)NS(=O)(=O)c1ccc(NC(=O)COc2ccc(C)cc2)cc1,-0.473%
5,CS(=O)(=O)N(CC(=O)Nc1ccc2c(c1)OCCO2)c1cccc(F)c1,69.8%
6,N=C1S/C(=C\c2ccco2)C(=O)N1c1nccs1,-3.74%
7,Cc1nn2c3ccccc3nc2c2ccccc12,5.3%
8,CCc1c(C)sc(NC(=O)Cc2ccc(OC)c(OC)c2)c1C(N)=O,16.2%
9,Cc1ccc(OC(C)C(=O)N(Cc2ccccc2)C2CCS(=O)(=O)C2)cc1C (stereo not drawn),0.561%
10,COc1ccc(C2=NN3C(C2)c2cc(OC)ccc2OC3(C)C)cc1 (stereo not drawn),43.8%
11,COc1ccc(C2=NN3C(C2)c2cccc(OC)c2OC3(C)C)cc1 (stereo not drawn),38.5%
12,O=C(NCc1ccccc1Br)C1CCCN(c2nnc(N3CCCC3=O)s2)C1 (stereo not drawn),-4.68%
13,CN1CCN(C(=O)Cn2ncc3c4ccccc4n(C)c3c2=O)CC1,1.41%
14,C=CCSc1nnc(NC(=O)Cc2coc3ccc(C)cc23)s1,1%
15,CC(CCCC(C)(C)O)NC(C)Cc1ccc(F)cc1 (stereo not drawn),4.68%
16,Cc1cc(-c2ccc([N+](=O)[O-])cc2)nc2ccc3ccccc3c12,-0.239%
17,CC1CCCCC1NC(=O)c1cnn2c(C(F)(F)F)cc(-c3cccs3)nc12 (stereo not drawn),4.36%
18,CCOc1ccc(C2CC(=O)N3CN(Cc4ccccc4)CSC3=C2C#N)cc1 (stereo not drawn),48.5%
19,COc1ccc(Br)cc1C1CC(=O)N2CN(Cc3ccccc3)CSC2=C1C#N (stereo not drawn),60.8%
20,CC(C(=O)O)c1cc(C(=O)c2ccccc2)sc1-c1ccccc1 (stereo not drawn),6.08%
21,CCOc1c(/C=C2/S/C(=N\c3ccccc3)N(C)C2=O)cccc1OC,1.57%

row,SMILES,% Inhibition @ 10 uM
1,Cc1cc(C)c(C#N)c(S)n1,89.9%
2,Cc1ccc(NC(=O)C(Cc2ccc([N+](=O)[O-])cc2)N2C(=O)c3ccccc3C2=O)cc1[N+](=O)[O-] (stereo not drawn),-2.47%
3,CCCCC(=O)Nc1c(-c2ccccc2)nc2ccccn12,-3.19%
4,Cc1cc(=O)n2nc(N(C)CC(=O)NCc3ccc4c(c3)OCO4)sc2n1,3%
5,COc1ccc(NC(=O)C2=C(C)NC(=O)NC2c2ccc(Br)cc2)cc1 (stereo not drawn),57.9%
6,Cc1ccc(S(=O)(=O)Nc2nnc(C)s2)cc1,-1.77%
7,CC1=C(C#N)C(c2cccnc2)C2=C(O)CC(C)(C)CC2=N1 (stereo not drawn),-4.03%
8,CSc1ccc(CN2CCN(c3cccc(Cl)c3)CC2)cc1,0.847%
9,CCOC(=O)N1CCN(C(=O)CSc2nc(-c3ccc(C)cc3)cn2-c2ccc(OC)cc2)CC1,77.3%
10,Cc1[nH]c2ccccc2c1CCNC(=S)NC(C)(C)C,-0.431%
11,CCOc1ccc(C2CC(=O)N3C(=C2C#N)SCC3(O)c2ccc(OCC)cc2)cc1 (stereo not drawn),-0.0235%
12,CSC1=C(C#N)C2(CCCCC2)C(C#N)C(=O)N1 (stereo not drawn),-0.736%
13,C(=C\c1ccccc1)/CN1CCN(CCc2ccccc2)CC1,1.74%
14,COc1cc(C2CC(=O)N3CN(Cc4ccco4)CSC3=C2C#N)ccc1O (stereo not drawn),17.5%
15,COC(=O)c1ccc(Oc2nc(C)cc(N)n2)cc1,-2.87%
16,CC1CC(C)CN(CCCNC(=O)Cn2ncn3nc(-c4cccs4)cc3c2=O)C1 (stereo not drawn),2.27%
17,CCOc1ccc(-c2cn(-c3ccccc3F)c(S)n2)cc1,56.2%
18,CC(=O)c1ccc(OCCOc2ccc(C(C)=O)cc2)cc1,-6.82%
19,Cc1cc(Cl)ccc1N(CC(=O)Nc1ccc2c(c1)OCO2)S(=O)(=O)c1ccccc1,8.03%
20,CCSc1c(S)cnn(-c2ccccc2)c1=O,1.7%
21,CC(c1ccccc1)N1CSC2=C(C#N)C(c3ccc(Cl)cc3)CC(=O)N2C1 (stereo not drawn),73.1%

row,SMILES,% Inhibition @ 10 uM
1,Cc1cc(Oc2nc3ccccn3c(=O)c2/C=C(\C#N)c2nc3ccccc3[nH]2)ccc1Cl,92.2%
2,COc1ccc2c(c1)cc1c(=O)n(CC(=O)NCc3cccc(OC)c3OC)nc(C)n12,99.1%
3,COc1ccccc1NC(=O)c1cc(OC)c(OC)c(OC)c1,-5.67%
4,O=C(CN1CCOCC1)c1c[nH]c2ccccc12,7.5%
5,CCOC(=O)C1=C(CN2CCN(C(=O)OCC)CC2)NC(=O)NC1c1cccc(OC)c1OC (stereo not drawn),2.12%
6,COc1ccc(C2C3CCc4ccc(OC)cc4C3=NN2/C(C)=C/C(C)=O)cc1 (stereo not drawn),22.9%
7,CC(=O)Nc1ccc(NC(=O)CN(c2cccc(F)c2)S(C)(=O)=O)cc1,8.06%
8,COc1ccc(C(=O)NCc2nnc(SCC(=O)Nc3nnc(C)s3)o2)cc1,84%
9,Cc1nc(NC(=O)c2cc(Cl)ccc2Cl)ccc1Br,0.755%
10,COc1ccc2nc3sc(C(=O)NCCC(C)C)cc3cc2c1,-5.98%
11,N#CC1=C2SCN(Cc3ccccc3)CN2C(=O)CC1c1cccs1 (stereo not drawn),40.5%
12,COc1ccc(-c2cc(-c3ccccc3)nc3sc(C(N)=O)c(N)c23)cc1,76%
13,CCn1c(=S)[nH]c2sc3c(c2c1=O)CCCC3,42.2%
14,COc1ccc2nc3sc(C(=O)NCCN(C)Cc4ccccc4)cc3cc2c1,-2.12%
15,CN(C)CC1CSCCC1(O)c1cccc(Cl)c1 (stereo not drawn),-4.54%
16,N#CC1=C(N)SC(N)=C(C#N)C1c1cccnc1,0.731%
17,O=C1/C(=C\c2ccccn2)CN(Cc2ccccc2)C/C1=C\c1ccccn1,55.7%
18,O=C1/C(=C/c2ccc3nccnc3c2)CC/C1=C\c1ccc2nccnc2c1,-0.503%
19,CCC1CCC(NCCN(C)C)CC1 (stereo not drawn),-3.42%
20,CCN1CCN(C(=O)C2CC(c3ccc(OC)cc3)=NO2)CC1 (stereo not drawn),1.62%
21,COc1ccc(NC(=O)c2ccc(C)c(Br)c2)cc1,2.42%
